Data reported in PubChem BioAssay.
“And” between values parts separate entries of the source, which are not always exact repeats. Equal values may be shown once. The source made the active and inactive calls.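 The calls were made as follows, unless noted: active = mean z-score across replicates of 1.96 or higher in either the MELAS or the Rieske mutant cell line; inactive = the rest.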

Tests used:
[1] = Wnt pathway potentiators raising nuclear beta-catenin – imaging, WNT3A-conditioned medium, mouse C2C12, NPC library, primary screen (AID 1117326; in the data active = nuclear beta-catenin stimulation mostly above about 4.2%, no sharp cut-off; inactive = mostly below about 10%); details: stronger effect = higher value
[2] = growth inhibition of GSK3B-pretreated HCT116 cells – cell-based, CellTiter-Glo, 0.2 to 20 µM (AID 1117336;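 active = compounds lowering colon cancer cell viability after pretreatment blocking the GSK3B kinase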); details: HCT116 viability after GSK3B inhibitor, at 20 µM, stronger effect = higher value
[3] = HCT116 colon cancer cell growth inhibition, primary screen, CellTiter-Glo luminescence, NPC library (AID 1117342;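 active = compounds that lower survival of HCT116 colon cancer cells in the luminescence readout, no numeric limit stated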); details: at 20 µM (top of the series)
[4] = reduced SW480 viability measured with CellTiter-Glo, NPC library, primary (AID 1117343;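 active = compounds that lower viability of the colon cancer cells in the luminescence readout, with no numeric limit stated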); details: CellTiter-Glo luminescence; at 20 µM (top of the series) unless noted
[5] = NPC library primary testing for decreased DLD-1 cell viability via CellTiter-Glo (AID 1117346;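 active = compounds that lower survival of DLD-1 colon cancer cells in the luminescence readout, no cutoff given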); details: DLD-1 viability, CellTiter-Glo luminescence; at 20 µM (top of the series)
[6] = compounds altering viability of human ES cells (AID 493140; call rule not given here;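 also: cells exposed to compounds for four days before counting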); details: human embryonic stem cell survival screen; stronger effect = higher value
[7] = stimulators of insulin release from INS-1E, primary screen, cell-based, 5 mM glucose, NPC library (AID 1117329;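 active = compound raises insulin release from rat beta cells at 5 mM glucose, no numeric limit stated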); details: rat INS-1E insulin secretion, at 10 µM, stronger effect = higher value
[8] = inhibition of endothelial tube formation, primary screen, imaging, VEGF stimulated, CD31 staining, tube area, NPC library (AID 1117340;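 active = compound that reduces growth-factor-driven endothelial tube area in a mixed cell culture, no cutoff stated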); details: VEGF-stimulated ADSC/ECFC co-culture, at 10 µM, stronger effect = higher value
[9] = GLP1 release stimulators, primary, NCI-H716, NPC library (AID 1117341;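 active = compound raises GLP1 secretion from the human gut endocrine cells, with no numeric limit stated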); details: NCI-H716 cells, at 10 µM, stronger effect = higher value
[10] = target: 6-phosphogluconate dehydrogenase, decarboxylating (Homo sapiens) (UniProt P52209); assay: inhibition of human phosphogluconate dehydrogenase – biochemical, recombinant enzyme, NADPH absorbance, primary screen (AID 1159550;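 active = at least 20% inhibition of 6-phosphogluconate dehydrogenase activity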); details: recombinant 6PGD, NADPH absorbance 341 nm; at 10 µM; stronger effect = higher value
Chain of 6-phosphogluconate dehydrogenase, decarboxylating (Homo sapiens) (P52209 whole entry, looked up): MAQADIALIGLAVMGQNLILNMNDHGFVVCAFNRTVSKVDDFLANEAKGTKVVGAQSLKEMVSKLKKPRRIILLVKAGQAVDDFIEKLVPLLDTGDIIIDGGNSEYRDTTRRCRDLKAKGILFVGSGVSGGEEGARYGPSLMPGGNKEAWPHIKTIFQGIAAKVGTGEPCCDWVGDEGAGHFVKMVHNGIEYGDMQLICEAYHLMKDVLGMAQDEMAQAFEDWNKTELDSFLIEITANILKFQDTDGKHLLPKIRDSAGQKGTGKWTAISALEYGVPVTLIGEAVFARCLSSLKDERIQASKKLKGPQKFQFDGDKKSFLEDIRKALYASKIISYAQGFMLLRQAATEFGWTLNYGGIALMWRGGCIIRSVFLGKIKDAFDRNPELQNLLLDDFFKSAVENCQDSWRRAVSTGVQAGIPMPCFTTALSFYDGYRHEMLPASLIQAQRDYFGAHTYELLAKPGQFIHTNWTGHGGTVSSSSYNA

[11] = modulation of C. elegans fzo-1 (AID 1259413; call rule not given here;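 also: fzo-1 mutant C. elegans worms in liquid wells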); details: C. elegans fzo-1 modulator screen, mean read-out; stronger effect = higher value
[12] = EMT-state selective cytotoxicity in co-culture – imaging, PC-3E GFP, TEM4-18 mCherry, primary screen (AID 1345086;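 active = compounds killing one labelled cell type while sparing the other, by normalised counts and ratio limits, not self-fluorescent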;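 as to all read-outs here: cells exposed to compound for 72 h before imaging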;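 as to red/green cell ratio (normalised): normalised mesenchymal count divided by normalised epithelial count so high means epithelial killing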); details: PC-3E GFP / TEM4-18 mCherry co-culture, imaging cell counts, at 1 µM; for red/green cell ratio (normalised): actives lie on both sides, counts scaled to control wells, 1 = unselective
[13] = MELAS cybrid and Rieske KO viability enhancers – cell-based, MELAS cybrids, Rieske KO mouse fibroblasts, CellTiter-Glo, primary screen (AID 1508586); details: low glucose;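 also: z relative to plate mean and SD of compound and empty wells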
[14] = target: NAD(+) hydrolase SARM1 (Homo sapiens) (UniProt Q6SZW1); assay: blocking NAD cleavage by SARM1 SAM-TIR – cell lysate, NAD-Glo luminescence (AID 1508614;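 active = compound whose remaining NAD level is above about 45 nM, limit read from the data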;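 also: higher remaining NAD means stronger inhibition of SARM1 NADase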); details: SAM-TIR HEK293T lysate NADase, at 1 µM, stronger effect = higher value
Chain of NAD(+) hydrolase SARM1 (Homo sapiens) (Q6SZW1 whole entry, looked up, the tested form may be a part): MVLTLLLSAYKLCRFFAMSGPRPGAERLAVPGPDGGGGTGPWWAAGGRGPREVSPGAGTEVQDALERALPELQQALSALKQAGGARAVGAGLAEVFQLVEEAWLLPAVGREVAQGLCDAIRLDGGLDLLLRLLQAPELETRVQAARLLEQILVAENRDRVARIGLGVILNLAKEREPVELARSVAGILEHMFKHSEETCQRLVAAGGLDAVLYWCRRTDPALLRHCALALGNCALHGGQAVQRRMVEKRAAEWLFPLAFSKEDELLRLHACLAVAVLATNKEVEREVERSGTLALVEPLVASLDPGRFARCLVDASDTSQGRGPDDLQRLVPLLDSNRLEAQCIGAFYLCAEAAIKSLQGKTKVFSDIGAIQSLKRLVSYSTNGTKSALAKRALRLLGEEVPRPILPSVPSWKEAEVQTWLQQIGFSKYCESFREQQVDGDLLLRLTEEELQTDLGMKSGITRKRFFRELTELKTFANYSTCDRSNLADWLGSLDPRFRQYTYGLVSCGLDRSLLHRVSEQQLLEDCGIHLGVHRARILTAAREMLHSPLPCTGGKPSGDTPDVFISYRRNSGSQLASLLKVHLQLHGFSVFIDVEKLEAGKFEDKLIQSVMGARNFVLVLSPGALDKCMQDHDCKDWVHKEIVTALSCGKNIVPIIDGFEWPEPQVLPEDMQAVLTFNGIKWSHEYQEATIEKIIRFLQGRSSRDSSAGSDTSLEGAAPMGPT

[15] = target: Mitogen-activated protein kinase 7 (Homo sapiens) (UniProt Q13164); assay: Gal4-ERK5 driven luciferase induction – cell-based, HTS, primary screen (AID 1508626;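 active = luciferase signal above three times the same-plate solvent-only control wells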;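 also: luciferase driven by Gal4-ERK5 fusion binding five Gal4 sites before minimal TATA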); details: HeLa Gal4-ERK5 transactivation, 18 h, at 5 µM, stronger effect = higher value
Chain of Mitogen-activated protein kinase 7 (Homo sapiens) (Q13164 whole entry, looked up, the tested form may be a part): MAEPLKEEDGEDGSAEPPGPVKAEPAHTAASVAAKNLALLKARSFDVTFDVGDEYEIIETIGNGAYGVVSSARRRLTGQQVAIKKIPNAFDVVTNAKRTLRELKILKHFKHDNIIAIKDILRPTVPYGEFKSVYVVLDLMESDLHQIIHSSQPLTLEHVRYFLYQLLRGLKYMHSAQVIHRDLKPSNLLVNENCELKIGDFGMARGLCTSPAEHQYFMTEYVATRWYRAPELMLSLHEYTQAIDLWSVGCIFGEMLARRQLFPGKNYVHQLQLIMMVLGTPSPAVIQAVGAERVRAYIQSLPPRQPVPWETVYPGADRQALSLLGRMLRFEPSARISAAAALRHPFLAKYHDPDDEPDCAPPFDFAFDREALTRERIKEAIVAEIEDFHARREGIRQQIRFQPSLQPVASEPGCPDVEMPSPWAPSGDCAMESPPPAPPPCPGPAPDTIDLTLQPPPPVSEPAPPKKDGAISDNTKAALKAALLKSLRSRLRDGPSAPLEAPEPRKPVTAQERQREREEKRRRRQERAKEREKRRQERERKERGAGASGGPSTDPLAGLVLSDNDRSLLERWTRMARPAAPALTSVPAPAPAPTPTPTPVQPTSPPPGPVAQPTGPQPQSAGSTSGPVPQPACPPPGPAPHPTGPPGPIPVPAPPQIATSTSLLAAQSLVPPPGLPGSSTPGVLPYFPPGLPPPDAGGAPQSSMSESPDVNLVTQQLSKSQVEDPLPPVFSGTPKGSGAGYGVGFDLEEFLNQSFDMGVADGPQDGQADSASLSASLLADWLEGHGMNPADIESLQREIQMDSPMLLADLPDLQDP

[16] = P. berghei load reduction in hepatocytes – cell-based, HepG2, luciferase luminescence, HepG2 viability, primary screen (AID 624349; in the data active = parasite load remaining mostly below about 12%, no sharp cut-off; inactive = mostly above about 10%;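 also: 100% = mean of DMSO negative control wells on the same plate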); details: P. berghei liver stage in HepG2, luciferase luminescence, concentration not given here; parasite load remaining: stronger effect = lower value; viability: measured here: HepG2 viability without parasites
[17] = galactose survival enhancers in mitochondrial complex I cybrids – cell-based, galactose medium, ATP luminescence, primary screen (AID 1645843;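 active = z-score of at least 1.8 in each of two replicates, scored against plate mean and spread of sample wells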;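 also: positive z means more ATP and so rescue of galactose-driven cybrid death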); details: complex I mutant cybrid cells, 72 h, stronger effect = higher value
[18] = measured here: epithelial PC-3E GFP cell survival
[19] = measured here: mesenchymal TEM4-18 mCherry cell survival
[20] = MELAS cybrid survival, CellTiter-Glo 48 h, stronger effect = higher value
[21] = Rieske KO mouse fibroblast survival, CellTiter-Glo 72 h

## O=C(O)C1CCC1
[1]; at 10 µM
  nuclear beta-catenin stimulation: -0.9% (inactive)
[1]; stimulation, at 2 µM
  nuclear beta-catenin stimulation: 6.2%
[2]
  viability decrease: -0.7% (inactive)
[3]
  inhibition of viability: 13.6% (inactive)
[4]
  viability decrease (inhibition): 1.4% (inactive)
[5]
  viability decrease (inhibition): 6.3% (inactive)

## CN(C)C(=O)C(CCN1CCC(O)(c2ccc(Cl)cc2)CC1)(c1ccccc1)c1ccccc1
[6]
  survival: 9 (inactive)
[7]
  insulin secretion stimulation: 1.9% (inactive)
[2]
  viability decrease: 64.9% (active)
[8]
  tube area decrease: 11.7% (inactive)
[9]
  GLP1 secretion stimulation: 2.9% (inactive)
[3]
  inhibition of viability: 90.6% (active)
[4]
  viability decrease (inhibition): 99.6% (active)
[5]
  viability decrease (inhibition): 88.2% (active)
[10]
  inhibition: 1.17% (inactive)
[11]
  mean signal: 201 (inactive)
[12]
  red/green cell ratio (normalised): 1.02 (inactive)
[12]; [18]
  normalised cell number: 1.3
[12]; [19]
  normalised cell number: 1.33
[13]; [20]
  z-score: -0.364 (inactive) and -0.238 (inactive) and 0.591 (inactive)
[13]; [21]
  z-score: -1.34 and 0.463 and -0.456
[14]
  remaining NAD: 10 nM (inactive)
[15]
  luciferase signal: 40 AU (inactive)

## Cc1cc(-n2nc3ccc(Cl)cc3n2)c(O)c(C(C)(C)C)c1
[1]; at 10 µM
  nuclear beta-catenin stimulation: 3.3% (inactive)
[1]; stimulation, at 2 µM
  nuclear beta-catenin stimulation: 10.1%
[2]
  viability decrease: 29.7% (inactive)
[3]
  inhibition of viability: 22.8% (inactive)
[4]
  viability decrease (inhibition): 1.3% (inactive)
[5]
  viability decrease (inhibition): 8% (inactive)

## NC(=O)c1cccnc1
[16]
  parasite load remaining: 64% (inactive) and 68.4% (inactive) and 18% (inactive)
  viability: 200% and 89.4% and 114%
[1]; at 10 µM
  nuclear beta-catenin stimulation: 0.1% (inactive)
[1]; stimulation, at 2 µM
  nuclear beta-catenin stimulation: 7.7%
[2]
  viability decrease: 7% (inactive)
[8]
  tube area decrease: -7.9% (inactive)
[3]
  inhibition of viability: 11.2% (inactive)
[4]
  viability decrease (inhibition): 1.3% (inactive)
[5]
  viability decrease (inhibition): 4.3% (inactive)
[11]
  mean signal: 256 (inactive)
[12]
  red/green cell ratio (normalised): 1.14 (inactive)
[12]; [18]
  normalised cell number: 1.05
[12]; [19]
  normalised cell number: 1.2
[13]; [20]
  z-score: -0.258 (inactive) and -0.151 (inactive) and -0.172 (inactive)
[13]; [21]
  z-score: 0.704 and -0.543 and -0.673
[15]
  luciferase signal: 32 AU (inactive)
[17]
  z-score: 0.75 (inactive) and 0.635 (inactive)

## CC(C(=O)O)c1cccc(C(=O)c2ccccc2)c1 (stereo unspecified)
[6]
  survival: 15.6 (inactive)
[7]
  insulin secretion stimulation: 1.7% (inactive)
[2]
  viability decrease: 9.9% (inactive)
[8]
  tube area decrease: -21.2% (inactive)
[9]
  GLP1 secretion stimulation: 1.2% (inactive)
[3]
  inhibition of viability: 1.73% (inactive)
[4]
  viability decrease (inhibition): 1.9% (inactive)
[5]
  viability decrease (inhibition): -13.8% (inactive)
[10]
  inhibition: -9.9% (inactive)
[11]
  mean signal: 232 (inactive)
[12]
  red/green cell ratio (normalised): 1.06 (inactive)
[12]; [18]
  normalised cell number: 1.07
[12]; [19]
  normalised cell number: 1.13
[13]; [20]
  z-score: -0.241 (inactive) and 0.309 (inactive) and -0.387 (inactive)
[13]; [21]
  z-score: 0.963 and -0.169 and -0.868
[14]
  remaining NAD: 10 nM (inactive)
[15]
  luciferase signal: 60 AU (inactive)
[17]
  z-score: 0.45 (inactive) and 0.27 (inactive) and 0.89 (inactive)

## CCCC(=O)Nc1ccc(OCC(O)CNC(C)C)c(C(C)=O)c1 (stereo unspecified)
[6]
  survival: 12.1 (inactive)
[7]
  insulin secretion stimulation: 0.7% (inactive)
[2]
  viability decrease: -32% (inactive)
[8]
  tube area decrease: 13.3% (inactive)
[9]
  GLP1 secretion stimulation: 0.9% (inactive)
[3]
  inhibition of viability: 2.87% (inactive)
[4]
  viability decrease (inhibition): 15.1% (inactive)
[5]
  viability decrease (inhibition): -8.8% (inactive)
[10]
  inhibition: 5.09% (inactive)
[11]
  mean signal: 238 (inactive)
[12]
  red/green cell ratio (normalised): 0.87 (inactive)
[12]; [18]
  normalised cell number: 1.07
[12]; [19]
  normalised cell number: 0.93
[13]; [20]
  z-score: -0.162 (inactive) and 0.587 (inactive)
[13]; [21]
  z-score: -0.138 and 0.913
[14]
  remaining NAD: 10 nM (inactive)
[15]
  luciferase signal: 60 AU (inactive)
[17]
  z-score: 1.51 (inactive)

## O=C(CCCN1CCC(O)(c2ccc(Cl)cc2)CC1)c1ccc(F)cc1
[6]
  survival: 6.08 (inactive)
[7]
  insulin secretion stimulation: 10.8% (inactive)
[2]
  viability decrease: 75.7% (active)
[8]
  tube area decrease: -3.9% (inactive)
[9]
  GLP1 secretion stimulation: 7.5% (inactive)
[3]
  inhibition of viability: 63.5% (active)
[4]
  viability decrease (inhibition): 66.8% (active)
[5]
  viability decrease (inhibition): 35.5% (inactive)
[10]
  inhibition: -6.6% (inactive)
[11]
  mean signal: 271 (inactive)
[12]
  red/green cell ratio (normalised): 0.92 (inactive)
[12]; [18]
  normalised cell number: 0.87
[12]; [19]
  normalised cell number: 0.8
[13]; [20]
  z-score: -0.322 (inactive) and 0.952 (inactive) and 0.0534 (inactive)
[13]; [21]
  z-score: -0.84 and 0.343 and 0.587
[14]
  remaining NAD: 10 nM (inactive)
[15]
  luciferase signal: 40 AU (inactive)

## CNCCCN1c2ccccc2CCc2ccccc21
[6]
  survival: 2.75 (inactive)
[7]
  insulin secretion stimulation: 15.8% (inactive)
[2]
  viability decrease: -17.7% (inactive)
[8]
  tube area decrease: 12.6% (inactive)
[9]
  GLP1 secretion stimulation: 5.9% (inactive)
[3]
  inhibition of viability: 37.5% (inactive)
[4]
  viability decrease (inhibition): 104% (active)
[5]
  viability decrease (inhibition): 33.3% (inactive)
[10]
  inhibition: 3.76% (inactive)
[11]
  mean signal: 181 (inactive)
[12]
  red/green cell ratio (normalised): 1.1 (inactive)
[12]; [18]
  normalised cell number: 1.36
[12]; [19]
  normalised cell number: 1.5
[13]; [20]
  z-score: 0.0784 (inactive)
[13]; [21]
  z-score: 0.183
[14]
  remaining NAD: 10 nM (inactive)
[15]
  luciferase signal: 80 AU (inactive)
[17]
  z-score: -0.895 (inactive) and -0.71 (inactive)

## N=c1nc(N2CCCCC2)cc(N)n1O
[6]
  survival: 23.2 (inactive)
[1]; at 10 µM
  nuclear beta-catenin stimulation: 0.1% (inactive)
[1]; stimulation, at 2 µM
  nuclear beta-catenin stimulation: 8.6%
[2]
  viability decrease: 3.1% (inactive)
[3]
  inhibition of viability: 10.8% (inactive)
[4]
  viability decrease (inhibition): -3.9% (inactive)
[5]
  viability decrease (inhibition): 7.1% (inactive)
[10]
  inhibition: 0.805% (inactive)
[11]
  mean signal: 252 (inactive)
[12]
  red/green cell ratio (normalised): 1.27 (inactive)
[12]; [18]
  normalised cell number: 1.08
[12]; [19]
  normalised cell number: 1.37
[13]; [20]
  z-score: -0.417 (inactive) and -0.443 (inactive)
[13]; [21]
  z-score: 0.0783 and -0.248
[14]
  remaining NAD: 10 nM (inactive)
[15]
  luciferase signal: 44 AU (inactive)

## CC(C)(C)NCC(O)c1ccc(O)c(CO)c1 (stereo unspecified)
[6]
  survival: 26.5 (inactive)
[7]
  insulin secretion stimulation: 1.1% (inactive)
[2]
  viability decrease: -1.7% (inactive)
[8]
  tube area decrease: -7.8% (inactive)
[9]
  GLP1 secretion stimulation: -1.8% (inactive)
[3]
  inhibition of viability: -1.7% (active)
[4]
  viability decrease (inhibition): -5.2% (inactive)
[5]
  viability decrease (inhibition): -10% (inactive)
[10]
  inhibition: 0.167% (inactive)
[11]
  mean signal: 230 (inactive)
[12]
  red/green cell ratio (normalised): 0.85 (inactive)
[12]; [18]
  normalised cell number: 1.18
[12]; [19]
  normalised cell number: 1
[13]; [20]
  z-score: 0.679 (inactive) and -0.995 (inactive)
[13]; [21]
  z-score: 0.164 and -0.427
[14]
  remaining NAD: 10 nM (inactive)
[15]
  luciferase signal: 32 AU (inactive)
[17]
  z-score: 0.105 (inactive) and 0.825 (inactive) and 0.82 (inactive)
